Tested on: Vero E6 infected with SARS-CoV-2
Experiment: inhibition of SARS-CoV-2 cytopathic effect; higher = more antiviral protection, active = above 15
Conditions: 48 h

Measured: inhibition of SARS-CoV-2 cytopathic effect

C[C@H](N)C(=O)N[C@@]1(C(=O)O)C[C@@H](Sc2nnc[nH]2)[C@H]2[C@H](C(=O)O)[C@H]21
inactive: 1 nM -2.66% | 8.33 nM -4.35% | 100 nM -3.65% | 833.33 nM -1.13% | 10000 nM 0.56%

CC1(C)CC(O)CC(C)(C)N1[O] [tempol]
inactive: 1 nM 9.35% | 8.33 nM 1.45% | 100 nM -0.66% | 833.33 nM 1.43% | 10000 nM 1.53%

CC1(C)CC(=O)C(C2C3=C(CC(C)(C)CC3=O)Oc3ccccc32)C(=O)C1 (stereo not given)
inactive: 1 nM -0.63% | 8.33 nM 0.77% | 100 nM -0.14% | 833.33 nM 1.93% | 10000 nM -2.4%

CNC(=O)c1ccc2cc([C@@]3(O)CCn4cncc43)ccc2c1 [orteronel]
inactive: 1 nM 3.23% | 8.33 nM 3.01% | 100 nM 4.35% | 833.33 nM 3.1% | 10000 nM 2.53%

C/C(=C\c1csc(C)n1)[C@@H]1C[C@@H]2O[C@]2(C)CCC[C@H](C)[C@H](O)[C@@H](C)C(=O)C(C)(C)[C@@H](O)CC(=O)O1 [epothilone-B]
inactive: 1 nM -1.66% | 8.33 nM -5.81% | 100 nM -4.92% | 833.33 nM -0.91% | 10000 nM -0.53%

CN1C(C(=O)Nc2ccccn2)=C(O)c2ccccc2S1(=O)=O [piroxicam]
inactive: 1 nM 0.3% | 8.33 nM -0.73% | 100 nM 0.15% | 833.33 nM 0.8% | 10000 nM 1.41%

CC(=O)OCC(CCn1cnc2cnc(N)nc21)COC(C)=O [famciclovir]
inactive: 1 nM -0.42% | 8.33 nM -2.15% | 100 nM -3.04% | 833.33 nM -0.25% | 10000 nM -2.48%

Reference: the supplement of paper PMC13380429
